{"source": "ChEMBL document CHEMBL3988442", "about": "“University of Dundee, Small-Polar-MMV Screening Library” (2021)", "data": [{"test_system": "Trypanosoma cruzi", "experiment": "Trypanosoma cruzi phosphomannomutase and mannose-1-phosphate guanylyltransferase assay", "format": "functional", "set-up": "scale not given: direction of the effect not stated beside the values", "details": "10 µM", "units": {"Percent Effect": "%"}, "values": [{"smiles": "Cc1cccc2cc(CNCCCN3CCOCC3)c(=O)[nH]c12", "Percent Effect": 6.13}, {"smiles": "CC(C)N(C)C(=O)C1=NOC2(CCN(C(=O)c3ccncc3)C2)C1", "note": "(stereo not given)", "Percent Effect": -1.79}, {"smiles": "Cc1cnn(CC(C)NCc2ccc(-n3cccn3)cc2)c1", "note": "(stereo not given)", "Percent Effect": -3.18}, {"smiles": "Cc1nc(C)n(C2CCCN(C(=O)Cc3cccnc3)C2)n1", "note": "(stereo not given)", "Percent Effect": 0.586}, {"smiles": "CN(C)C(=O)CN1CCCCC1c1nc(N)ncc1-c1cccc(F)c1", "note": "(stereo not given)", "Percent Effect": 5.12}, {"smiles": "O=C(C1CC1)N1CCN(Cc2coc(-c3ccc(Cl)cc3)n2)CC1", "Percent Effect": 8.8}, {"smiles": "CN(CCNC(=O)N1CCN(Cc2ccon2)CC1)C1CCCC1", "Percent Effect": 1.85}, {"smiles": "c1csc(N2CCCN(Cc3nc(C4CC4)no3)CC2)n1", "Percent Effect": -0.749}, {"smiles": "N#Cc1ccc(C(=O)N2CC[C@H]3[C@@H]2CCC(=O)N3c2cccnc2)cc1", "Percent Effect": -2.44}, {"smiles": "Cc1nn(C)c(C)c1C1CCCN1C(=O)c1ccc(Cl)o1", "note": "(stereo not given)", "Percent Effect": 4.88}, {"smiles": "Cc1nccn1-c1cc(CNC(=O)c2ccccn2)ccn1", "Percent Effect": 3.33}, {"smiles": "O=C1COc2c(cccc2C(=O)N2CCCCC2Cn2cccn2)N1", "note": "(stereo not given)", "Percent Effect": -2.84}, {"smiles": "Cc1cc(C)n(CC2CCCN2CC(=O)N(C)C)n1", "note": "(stereo not given)", "Percent Effect": -2.92}, {"smiles": "CC(C)(C)C(=O)NCCc1ccn(-c2ccccc2)n1", "Percent Effect": -0.923}, {"smiles": "CC(C)C(NC(=O)NCCNc1ccccn1)c1cccs1", "note": "(stereo not given)", "Percent Effect": -0.187}, {"smiles": "Cc1ccc(CN2CCCC3(COCCN(Cc4c[nH]nn4)C3)C2)o1", "note": "(stereo not given)", "Percent Effect": 0.965}, {"smiles": "CCNC(c1ccc(OC)cc1)c1cccnc1", "note": "(stereo not given)", "Percent Effect": -1.74}, {"smiles": "CCN(CC1CCCO1)C(=O)Nc1cc(OC)c(OC)cc1C", "note": "(stereo not given)", "Percent Effect": 4.06}, {"smiles": "Cc1cc(C2CCCN2C(=O)c2cc3c(s2)CCC3)on1", "note": "(stereo not given)", "Percent Effect": 6.58}, {"smiles": "COc1ccccc1[C@@H]1CN(C(=O)c2csc(C)n2)C[C@H]1C(=O)O", "Percent Effect": -0.0972}, {"smiles": "CCc1ccc(CN2CCC3(CC2)CC(N2CCN(C)CC2)CO3)cc1", "note": "(stereo not given)", "Percent Effect": -0.293}, {"smiles": "Cc1ccc(C(=O)NC(C)CN2CCCC2=O)c(=O)[nH]1", "note": "(stereo not given)", "Percent Effect": -2.94}, {"smiles": "CCc1nnc2n1CCN(C(=O)c1cc3ccc(F)cc3nc1C)C2", "Percent Effect": 1.12}, {"smiles": "CC(C)n1ccnc1C1CCN(Cc2ccc(Cl)c(F)c2)CC1", "Percent Effect": 0.885}, {"smiles": "CC(C)c1ncc2c(n1)CN(Cc1ccc(C(N)=O)cc1)CC2", "Percent Effect": 10.7}, {"smiles": "COc1cccc2c1ccn2CCC(=O)NCCCC(=O)O", "Percent Effect": -4.32}, {"smiles": "CN(C(=O)c1ccccn1)c1nc2c(s1)CCc1c-2cnn1C", "Percent Effect": 4.94}, {"smiles": "Cc1ccc2c(c1)OCCCC2NCc1nnc2n1CCCCC2", "note": "(stereo not given)", "Percent Effect": 5.57}, {"smiles": "CC(C)c1noc(CN2CCN(C(=O)c3ccccc3F)CC2)n1", "Percent Effect": -2.32}, {"smiles": "O=C(c1ccc[nH]1)N1CCC(c2nccn2Cc2ccncc2)CC1", "Percent Effect": 7.05}, {"smiles": "O=S(=O)(Nc1cnn(C2CCOCC2)c1)c1ccc(F)c(F)c1", "Percent Effect": -5.03}, {"smiles": "CN(C)C(CNC(=O)c1cccc(-n2cnnn2)c1)c1ccccc1Cl", "note": "(stereo not given)", "Percent Effect": -7.64}, {"smiles": "CC(O)CN1CCN(C(=O)c2ccc(Br)o2)CC1", "note": "(stereo not given)", "Percent Effect": -3.57}, {"smiles": "CC(NC1(CNC(=O)CC(C)(C)C)CCOCC1)c1ccccc1", "note": "(stereo not given)", "Percent Effect": -0.684}, {"smiles": "CC(=O)N1CC(=O)N(c2ccccc2)CC12CCN(Cc1nccs1)C2", "note": "(stereo not given)", "Percent Effect": -5.02}, {"smiles": "CN(C)CC1CN(Cc2csc(C3CCCC3)n2)CCO1", "note": "(stereo not given)", "Percent Effect": 6.63}, {"smiles": "Cc1cccc2nc(C(=O)N3CCC(Nc4cccnn4)CC3)cn12", "Percent Effect": -0.0979}, {"smiles": "O=C(CCNc1ncccn1)N1CCCC(n2ccnc2)C1", "note": "(stereo not given)", "Percent Effect": -2.77}, {"smiles": "CC(=O)N1CC(=O)N(c2cnn(C)c2)CC12CCN(CC1CC1)C2", "note": "(stereo not given)", "Percent Effect": -3.52}, {"smiles": "COCCNC(=O)c1cc2c(s1)CCN2C(=O)c1ccccc1", "Percent Effect": 1.35}]}, {"target": "T1, Arginase-2, mitochondrial (Homo sapiens) (UniProt P78540)", "T1 sequence (whole entry)": "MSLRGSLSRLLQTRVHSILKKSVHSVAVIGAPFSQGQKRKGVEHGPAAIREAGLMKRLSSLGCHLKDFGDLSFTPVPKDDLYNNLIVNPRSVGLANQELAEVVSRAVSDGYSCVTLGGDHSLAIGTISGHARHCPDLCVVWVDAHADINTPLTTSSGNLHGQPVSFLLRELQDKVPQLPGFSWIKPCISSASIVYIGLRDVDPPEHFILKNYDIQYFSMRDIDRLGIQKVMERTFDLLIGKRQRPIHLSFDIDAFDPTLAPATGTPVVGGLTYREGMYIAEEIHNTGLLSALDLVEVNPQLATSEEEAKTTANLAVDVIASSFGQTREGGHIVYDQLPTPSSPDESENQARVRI", "experiment": "in vitro enzyme assay to detect the production of urea directly proportional to the activity of Arginase II", "format": "functional", "set-up": "scale not given: in the data most compounds retested in dose-response had high values", "details": "33.3 µM", "units": {"Percent Effect": "%"}, "values": [{"smiles": "Cc1cccc2cc(CNCCCN3CCOCC3)c(=O)[nH]c12", "Percent Effect": -2.09}, {"smiles": "CC(C)N(C)C(=O)C1=NOC2(CCN(C(=O)c3ccncc3)C2)C1", "note": "(stereo not given)", "Percent Effect": -5.19}, {"smiles": "Cc1cnn(CC(C)NCc2ccc(-n3cccn3)cc2)c1", "note": "(stereo not given)", "Percent Effect": 0.645}, {"smiles": "Cc1nc(C)n(C2CCCN(C(=O)Cc3cccnc3)C2)n1", "note": "(stereo not given)", "Percent Effect": 2.5}, {"smiles": "CN(C)C(=O)CN1CCCCC1c1nc(N)ncc1-c1cccc(F)c1", "note": "(stereo not given)", "Percent Effect": -4.43}, {"smiles": "O=C(C1CC1)N1CCN(Cc2coc(-c3ccc(Cl)cc3)n2)CC1", "Percent Effect": -1.42}, {"smiles": "CN(CCNC(=O)N1CCN(Cc2ccon2)CC1)C1CCCC1", "Percent Effect": 4.69}, {"smiles": "c1csc(N2CCCN(Cc3nc(C4CC4)no3)CC2)n1", "Percent Effect": -2.49}, {"smiles": "N#Cc1ccc(C(=O)N2CC[C@H]3[C@@H]2CCC(=O)N3c2cccnc2)cc1", "Percent Effect": 3.5}, {"smiles": "Cc1nn(C)c(C)c1C1CCCN1C(=O)c1ccc(Cl)o1", "note": "(stereo not given)", "Percent Effect": -3.33}, {"smiles": "Cc1nccn1-c1cc(CNC(=O)c2ccccn2)ccn1", "Percent Effect": -0.455}, {"smiles": "O=C1COc2c(cccc2C(=O)N2CCCCC2Cn2cccn2)N1", "note": "(stereo not given)", "Percent Effect": 3.16}, {"smiles": "Cc1cc(C)n(CC2CCCN2CC(=O)N(C)C)n1", "note": "(stereo not given)", "Percent Effect": -4.01}, {"smiles": "CC(C)(C)C(=O)NCCc1ccn(-c2ccccc2)n1", "Percent Effect": 4.09}, {"smiles": "CC(C)C(NC(=O)NCCNc1ccccn1)c1cccs1", "note": "(stereo not given)", "Percent Effect": 4.98}, {"smiles": "Cc1ccc(CN2CCCC3(COCCN(Cc4c[nH]nn4)C3)C2)o1", "note": "(stereo not given)", "Percent Effect": -22.8}, {"smiles": "CCNC(c1ccc(OC)cc1)c1cccnc1", "note": "(stereo not given)", "Percent Effect": -0.645}, {"smiles": "CCN(CC1CCCO1)C(=O)Nc1cc(OC)c(OC)cc1C", "note": "(stereo not given)", "Percent Effect": -2.28}, {"smiles": "Cc1cc(C2CCCN2C(=O)c2cc3c(s2)CCC3)on1", "note": "(stereo not given)", "Percent Effect": -1.92}, {"smiles": "COc1ccccc1[C@@H]1CN(C(=O)c2csc(C)n2)C[C@H]1C(=O)O", "Percent Effect": 5.3}, {"smiles": "CCc1ccc(CN2CCC3(CC2)CC(N2CCN(C)CC2)CO3)cc1", "note": "(stereo not given)", "Percent Effect": -2.23}, {"smiles": "Cc1ccc(C(=O)NC(C)CN2CCCC2=O)c(=O)[nH]1", "note": "(stereo not given)", "Percent Effect": 0.455}, {"smiles": "CCc1nnc2n1CCN(C(=O)c1cc3ccc(F)cc3nc1C)C2", "Percent Effect": -3.92}, {"smiles": "CC(C)n1ccnc1C1CCN(Cc2ccc(Cl)c(F)c2)CC1", "Percent Effect": -4.14}, {"smiles": "CC(C)c1ncc2c(n1)CN(Cc1ccc(C(N)=O)cc1)CC2", "Percent Effect": -2.68}, {"smiles": "COc1cccc2c1ccn2CCC(=O)NCCCC(=O)O", "Percent Effect": -2.99}, {"smiles": "CN(C(=O)c1ccccn1)c1nc2c(s1)CCc1c-2cnn1C", "Percent Effect": -4.41}, {"smiles": "Cc1ccc2c(c1)OCCCC2NCc1nnc2n1CCCCC2", "note": "(stereo not given)", "Percent Effect": 2.23}, {"smiles": "CC(C)c1noc(CN2CCN(C(=O)c3ccccc3F)CC2)n1", "Percent Effect": -3.88}, {"smiles": "O=C(c1ccc[nH]1)N1CCC(c2nccn2Cc2ccncc2)CC1", "Percent Effect": 14.1}, {"smiles": "O=S(=O)(Nc1cnn(C2CCOCC2)c1)c1ccc(F)c(F)c1", "Percent Effect": -8.39}, {"smiles": "CN(C)C(CNC(=O)c1cccc(-n2cnnn2)c1)c1ccccc1Cl", "note": "(stereo not given)", "Percent Effect": 3.64}, {"smiles": "CC(O)CN1CCN(C(=O)c2ccc(Br)o2)CC1", "note": "(stereo not given)", "Percent Effect": 3.45}, {"smiles": "CC(NC1(CNC(=O)CC(C)(C)C)CCOCC1)c1ccccc1", "note": "(stereo not given)", "Percent Effect": 4.22}, {"smiles": "CC(=O)N1CC(=O)N(c2ccccc2)CC12CCN(Cc1nccs1)C2", "note": "(stereo not given)", "Percent Effect": -54.3}, {"smiles": "CN(C)CC1CN(Cc2csc(C3CCCC3)n2)CCO1", "note": "(stereo not given)", "Percent Effect": 0.36}, {"smiles": "Cc1cccc2nc(C(=O)N3CCC(Nc4cccnn4)CC3)cn12", "Percent Effect": -1.47}, {"smiles": "O=C(CCNc1ncccn1)N1CCCC(n2ccnc2)C1", "note": "(stereo not given)", "Percent Effect": 0.645}, {"smiles": "CC(=O)N1CC(=O)N(c2cnn(C)c2)CC12CCN(CC1CC1)C2", "note": "(stereo not given)", "Percent Effect": 1.67}, {"smiles": "COCCNC(=O)c1cc2c(s1)CCN2C(=O)c1ccccc1", "Percent Effect": -53.9}]}]}
